Test results taken from the supplement of paper PMC12494721.
Structures can show the parent of a compound that is named as a salt.

Columns and labels:
Conditions in all cases: incubation time: 27 h, anaerobic, 37 °C;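 for the amine columns active = adjusted P below 0.05 in both replicates with a change the same way and a mean fold change under 0.8 or over 1.25; inactive = the rest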
[1] = system: Clostridium sporogenes DSM 1664; test: growth (OD595) fold change vs plate DMSO controls (fold change (ratio)); higher = more growth
Method in brief: (§1)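 After 27 h at 37 °C under anaerobic conditions, 96-well cultures in mGAM were shaken and read at 595 nm. The readings were blank-subtracted, corrected for compound background using 20 µM compound solutions in water, and converted to OD with a calibration factor of 5. Growth is defined as the fold change over the median of DMSO controls on each plate. Fold changes above 1.5 were set to NA, and each value is the mean of 2 biological replicates.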

Escherichia coli IAI1 [2] = test: as above
Method in brief: as §1

[3] = system: Klebsiella aerogenes DSM 30053; test: as above
Method in brief: as §1

[4] = system: Ruminococcus gnavus DSM 108212; test: as above
Method in brief: as §1

[5] = system: Klebsiella aerogenes DSM 30053; test: fold change of Histamine concentration vs plate DMSO controls (fold change (ratio)); higher = more amine produced, active = hit call of the paper (significant change in both replicates, either direction)
Method in brief: (§2)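 Each value is the fold change relative to DMSO-only wells on the same plate. Four gut bacterial strains were grown anaerobically in mGAM at 37 °C for 27 h in 80 µL wells, starting at OD 0.1 before a 1:1 dilution, with compounds at 20 µM final (sweeteners 50 µM). Whole cultures were extracted with cold acetonitrile/methanol containing 0.1% formic acid, centrifuged, and amines were quantified by LC–triple-quadrupole MS (dynamic MRM) against external calibration curves with within-batch drift correction. Values are means of 2 biological replicates.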

[6] = system: Clostridium sporogenes DSM 1664; test: fold change of Tryptamine concentration vs plate DMSO controls (fold change (ratio)); higher = more amine produced, active = hit call of the paper (significant change in both replicates, either direction)
Method in brief: as §2

[7] = system: Ruminococcus gnavus DSM 108212; test: as above
Method in brief: as §2

Escherichia coli IAI1 [8] = test: fold change of Putrescine concentration vs plate DMSO controls (fold change (ratio)); higher = more amine produced, active = hit call of the paper (significant change in both replicates, either direction)
Method in brief: as §2

[9] = system: Klebsiella aerogenes DSM 30053; test: as above
Method in brief: as §2

Escherichia coli IAI1 [10] = test: fold change of Cadaverine concentration vs plate DMSO controls (fold change (ratio)); higher = more amine produced, active = hit call of the paper (significant change in both replicates, either direction)
Method in brief: as §2

[11] = system: Klebsiella aerogenes DSM 30053; test: as above
Method in brief: as §2

[12] = system: Ruminococcus gnavus DSM 108212; test: fold change of 2-Phenylethylamine concentration vs plate DMSO controls (fold change (ratio)); higher = more amine produced, active = hit call of the paper (significant change in both replicates, either direction)
Method in brief: as §2

| Structure (SMILES) | growth [1] | growth (Escherichia coli IAI1 [2]) | growth [3] | growth [4] | fold change of Histamine concentration [5] | fold change of Tryptamine concentration [6] | fold change of Tryptamine concentration [7] | fold change of Putrescine concentration (Escherichia coli IAI1 [8]) | fold change of Putrescine concentration [9] | fold change of Cadaverine concentration (Escherichia coli IAI1 [10]) | fold change of Cadaverine concentration [11] | fold change of 2-Phenylethylamine concentration [12] |
| --- | --- | --- | --- | --- | --- | --- | --- | --- | --- | --- | --- | --- |
| O=c1[nH]c(=O)n([C@H]2C[C@H](O)[C@@H](CO)O2)cc1F [Floxuridine] (20 µM) | 0.467 | 0.882 | 0.907 | 1.41 | 0.675 (active) | 0.514 (inactive) | 0.748 (active) | 0.593 (active) | 0.903 (inactive) | 0.889 (inactive) | 1.02 (inactive) | 0.884 (inactive) |
| CC(N)(Cc1ccc(O)c(O)c1)C(=O)O (stereo not drawn) [(L) Methyldopa] (20 µM) | 0.936 | 0.99 | 1 | 0.89 | 1.06 (inactive) | 1 (inactive) | 1.11 (inactive) | 0.882 (inactive) | 1.06 (inactive) | 0.965 (inactive) | 1.07 (inactive) | 1.26 (active) |
| NC1CCN(c2c(F)cc3c(=O)c(C(=O)O)cn(C4CC4)c3c2Cl)C1 (stereo not drawn) [Clinafloxacin] (20 µM) | 0.00892 | 0.0142 | 0.102 | 0.356 | 0.118 (active) | 0.0514 (active) | 0.337 (active) | 0.703 (inactive) | 0.647 (active) | 0.233 (active) | 0.942 (inactive) | 0.36 (active) |
| Cc1cc(N)c2ccccc2[n+]1CCCCCCCCCC[n+]1c(C)cc(N)c2ccccc21 [Dequalinium dichloride] (20 µM) | 0.993 | 0.99 | 1.11 | 0.565 | 0.873 (inactive) | 0.951 (inactive) | 0.896 (inactive) | 0.933 (inactive) | 1 (inactive) | 0.968 (inactive) | 1.01 (inactive) | 0.921 (inactive) |
| C[C@]1(Cn2ccnn2)[C@H](C(=O)O)N2C(=O)C[C@H]2S1(=O)=O [Tazobactam] (20 µM) | 0.105 | 1 | 0.973 | 1.05 | 0.904 (inactive) | 0.703 (active) | 1.05 (inactive) | 1.05 (inactive) | 1.04 (inactive) | 0.989 (inactive) | 1.03 (inactive) | 1.1 (inactive) |
| COC(=O)[C@H](c1ccccc1Cl)N1CCc2sccc2C1 [Clopidogrel] (20 µM) | 1.01 | 1.25 | 0.982 | 0.969 | 1.06 (inactive) | 0.986 (inactive) | 0.963 (inactive) | 1.23 (inactive) | 1.02 (inactive) | 0.975 (inactive) | 0.996 (inactive) | 0.941 (inactive) |
| COc1ccccc1N1CCN(CCCNc2cc(=O)n(C)c(=O)n2C)CC1 [Urapidil hydrochloride] (20 µM) | 0.984 | 0.934 | 1 | 0.999 | 0.993 (inactive) | 1.04 (inactive) | 0.977 (inactive) | 0.978 (inactive) | 1.01 (inactive) | 1.03 (inactive) | 1 (inactive) | 0.971 (inactive) |
| CC(C(=O)O)c1ccc(C(=O)c2cccs2)cc1 (stereo not drawn) [Suprofen] (20 µM) | 1.08 | 0.983 | 0.986 | 0.974 | 1.03 (inactive) | 1.04 (inactive) | 1.09 (inactive) | 0.954 (inactive) | 0.995 (inactive) | 1.01 (inactive) | 0.986 (inactive) | 1.08 (inactive) |
| CO[C@H]1C[C@H](O[C@H]2[C@H](C)[C@@H](O[C@@H]3O[C@H](C)C[C@H](N(C)C)[C@H]3OC(C)=O)[C@@H](C)C[C@@]3(CO3)C(=O)[C@H](C)[C@@H](OC(C)=O)[C@@H](C)[C@@H](C)OC(=O)[C@@H]2C)O[C@@H](C)[C@@H]1OC(C)=O [Troleandomycin] (20 µM) | 0.0017 | 0.966 | 1.03 | 0.456 | 0.976 (inactive) | 0.0831 (active) | 0.676 (active) | 1.01 (inactive) | 0.987 (inactive) | 1 (inactive) | 1.01 (inactive) | 0.769 (active) |
| Cc1ccc2c([nH]c(=O)c3c(=O)cc(C(=O)OCCC(C)C)oc32)c1C [Repirinast] (20 µM) | 1.15 | 1.03 | 0.997 | 1.08 | 1.03 (inactive) | 1.08 (inactive) | 0.977 (inactive) | 1.01 (inactive) | 1 (inactive) | 1.03 (inactive) | 0.998 (inactive) | 0.964 (inactive) |
| CCCCOCCOCCOCc1cc2c(cc1CCC)OCO2 [Piperonyl butoxide] (20 µM) | 1.04 | 1.09 | 1.09 | 1.06 | 0.916 (inactive) | 1.04 (inactive) | 1.07 (inactive) | 0.998 (inactive) | 0.999 (inactive) | 0.972 (inactive) | 1.02 (inactive) | 1.17 (inactive) |
| CN(C)CCOC(=O)COc1ccc(Cl)cc1 [Meclofenoxate hydrochloride] (20 µM) | 1.13 | 1.02 | 1.01 | 0.995 | 1.11 (inactive) | 0.931 (inactive) | 0.958 (inactive) | 1 (inactive) | 1.01 (inactive) | 1.02 (inactive) | 0.979 (inactive) | 0.895 (inactive) |
| CN[C@H](CC(C)C)C(=O)N[C@H]1C(=O)N[C@@H](CC(N)=O)C(=O)N[C@H]2C(=O)N[C@H]3C(=O)N[C@H](C(=O)N[C@H](C(=O)O)c4cc(O)cc(O)c4-c4cc3ccc4O)[C@H](O)c3ccc(c(Cl)c3)Oc3cc2cc(c3O[C@@H]2O[C@H](CO)[C@@H](O)[C@H](O)[C@H]2O[C@H]2C[C@](C)(N)[C@H](O)[C@H](C)O2)Oc2ccc(cc2Cl)[C@H]1O [Vancomycin hydrochloride] (20 µM) | 0 | 1.06 | 1.01 | 0.17 | 1.07 (inactive) | 0.0328 (active) | 0.0491 (active) | 1.01 (inactive) | 1.04 (inactive) | 0.953 (inactive) | 0.998 (inactive) | 0.0538 (active) |
| Cc1ncc(CO)c(CO)c1O [Pyridoxine hydrochloride] (20 µM) | 1.06 | 0.974 | 1.06 | 1.01 | 0.916 (inactive) | 1.05 (inactive) | 1.02 (inactive) | 0.925 (inactive) | 0.989 (inactive) | 1.06 (inactive) | 1.02 (inactive) | 1.01 (inactive) |
| CCCCS(=O)(=O)N[C@@H](Cc1ccc(OCCCCC2CCNCC2)cc1)C(=O)O [Tirofiban hydrochloride] (20 µM) | 0.927 | 0.983 | 1.01 | 1.11 | 0.975 (inactive) | 0.943 (inactive) | 1.03 (inactive) | 0.994 (inactive) | 1 (inactive) | 1 (inactive) | 1.01 (inactive) | 1.02 (inactive) |
| N[C@H](Cc1ccccc1)C(=O)O [D-phenylalanine] (20 µM) | 1.13 | 1.02 | 0.991 | 0.917 | 0.946 (inactive) | 1.1 (inactive) | 0.973 (inactive) | 1.06 (inactive) | 1.02 (inactive) | 0.961 (inactive) | 1.01 (inactive) | 0.968 (inactive) |
| N=C(N)NC(=O)c1nc(Cl)c(N)nc1N [Amiloride hydrochloride dihydrate] (20 µM) | 0.984 | 0.951 | 0.984 | 0.948 | 0.982 (inactive) | 0.98 (inactive) | 1.09 (inactive) | 1.03 (inactive) | 0.94 (inactive) | 0.987 (inactive) | 1.05 (inactive) | 1.08 (inactive) |
| Cc1scc2c1N(C(=O)CN1CCN(C)CC1)c1ccccc1NC2=O [Telenzepine dihydrochloride] (20 µM) | 1.09 | 1.07 | 1 | 1.01 | 0.927 (inactive) | 1.01 (inactive) | 1.01 (inactive) | 1.06 (inactive) | 0.984 (inactive) | 1 (inactive) | 1.01 (inactive) | 0.964 (inactive) |
| CC(=O)[C@H]1CC[C@H]2[C@@H]3C=CC4=CC(=O)CC[C@@]4(C)[C@@H]3CC[C@]12C [Dydrogesterone] (20 µM) | 1.08 | 0.983 | 0.99 | 0.994 | 1.03 (inactive) | 0.933 (inactive) | 0.978 (inactive) | 0.911 (inactive) | 1.01 (inactive) | 1.04 (inactive) | 0.983 (inactive) | 1 (inactive) |
| CC(=O)OCC(=O)[C@@]12OC3(CCCC3)O[C@@H]1C[C@H]1[C@@H]3CCC4=CC(=O)C=C[C@]4(C)[C@@]3(F)[C@@H](O)C[C@@]12C [Amcinonide] (20 µM) | 1.12 | 1.02 | 1.02 | 1.19 | 1.04 (inactive) | 0.964 (inactive) | 1.05 (inactive) | 1.02 (inactive) | 0.999 (inactive) | 1.04 (inactive) | 0.997 (inactive) | 1.07 (inactive) |
| O=C(CCNNC(=O)c1ccncc1)NCc1ccccc1 [Nialamide] (20 µM) | 0.952 | 0.991 | 1.02 | 0.89 | 1.03 (inactive) | 1.01 (inactive) | 1 (inactive) | 0.997 (inactive) | 1 (inactive) | 1.03 (inactive) | 0.998 (inactive) | 1.01 (inactive) |
| CCCCc1ccc2[nH]c(NC(=O)OC)nc2c1 [Parbendazole] (20 µM) | 1.04 | 1.04 | 1.02 | 1.25 | 1.11 (inactive) | 0.953 (inactive) | 0.998 (inactive) | 0.98 (inactive) | 1.07 (inactive) | 0.981 (inactive) | 1.03 (inactive) | 1.02 (inactive) |
| CC(C(O)c1ccc(O)cc1)N1CCC(Cc2ccccc2)CC1 (stereo not drawn) [Ifenprodil tartrate] (20 µM) | 1.02 | 1.12 | 1.03 | 0.985 | 0.977 (inactive) | 1.02 (inactive) | 1.03 (inactive) | 1.08 (inactive) | 0.973 (inactive) | 0.947 (inactive) | 1 (inactive) | 0.992 (inactive) |
| CC(=O)S[C@@H]1CC2=CC(=O)CC[C@]2(C)[C@H]2CC[C@@]3(C)[C@@H](CC[C@@]34CCC(=O)O4)[C@H]12 [Spironolactone] (20 µM) | 1.1 | 0.915 | 0.916 | 0.833 | 1 (inactive) | 1.03 (inactive) | 1.06 (inactive) | 1.02 (inactive) | 1.01 (inactive) | 1.02 (inactive) | 1 (inactive) | 1.01 (inactive) |
